Data published in PubChem BioAssay (NCATS).
Inconclusive results are not listed. Activity calls are given as the source filed them. Unless noted, calls follow the shape of the dose curve; as a rule, active = well fitted curve in the direction sought with a large enough effect; inconclusive = small, poorly fitted or top-dose-only effect, or another doubt; inactive = no such curve, though single readings can be large; an effect the other way counts as inactive or inconclusive.

How the values were obtained:
[1] = Quantitative High-Throughput drug screen in 47 multiple myeloma cell lines against the NCATS MIPE library collection: KMS34_JCRB cell viability assay (AID 1918985); also: nearly all actives have a fitted effect of over 40% in size
Procedure, shortened: (§1)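 500 cells/well; MIPE 4.0 drugs pin-transferred; 48 h, 37C, 5% CO2. CellTiter-Glo, 5 min RT, luminescence. Controls: DMSO 100%, media 0%.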

[2] = Quantitative High-Throughput drug screen in 47 multiple myeloma cell lines against the NCATS MIPE library collection: OCIMY7_PLB cell viability assay (AID 1918987); also: nearly all actives have a fitted effect of over 65% in size
Procedure, shortened: as §1

[3] = Quantitative High-Throughput drug screen in 47 multiple myeloma cell lines against the NCATS MIPE library collection: OCIMY5_PLB cell viability assay (AID 1918988); also: nearly all actives have a fitted effect of over 65% in size
Procedure, shortened: as §1

[4] = Quantitative High-Throughput drug screen in 47 multiple myeloma cell lines against the NCATS MIPE library collection: OPM1_PLB cell viability assay (AID 1918989); also: nearly all actives have a fitted effect of over 40% in size
Procedure, shortened: as §1

[5] = Quantitative High-Throughput drug screen in 47 multiple myeloma cell lines against the NCATS MIPE library collection: SKMM1_PLB cell viability assay (AID 1919863); conditions: SKMM1 myeloma viability, CellTiter-Glo ATP, 48 h; viability: stronger effect = lower value; also: nearly all actives have a fitted effect of over 35% in size
Procedure, shortened: as §1

[6] = Quantitative High-Throughput drug screen in 47 multiple myeloma cell lines against the NCATS MIPE library collection: XG6_PLB cell viability assay (AID 1919865); also: nearly all actives have a fitted effect of over 40% in size
Procedure, shortened: as §1

[7] = Quantitative High-Throughput drug screen in 47 multiple myeloma cell lines against the NCATS MIPE library collection: XG1_PLB cell viability assay (AID 1919866); also: nearly all actives have a fitted effect of over 35% in size
Procedure, shortened: as §1

[8] = Quantitative High-Throughput drug screen in 47 multiple myeloma cell lines against the NCATS MIPE library collection: VP6_DJ cell viability assay (AID 1919867); also: nearly all actives have a fitted effect of over 40% in size
Procedure, shortened: as §1

[9] = Quantitative High-Throughput drug screen in 47 multiple myeloma cell lines against the NCATS MIPE library collection: PCM6_Riken cell viability assay (AID 1919870); also: nearly all actives have a fitted effect of over 30% in size
Procedure, shortened: as §1

[10] = Quantitative High-Throughput drug screen in 47 multiple myeloma cell lines against the NCATS MIPE library collection: RPMI8226_ATCC cell viability assay (AID 1919871); also: nearly all actives have a fitted effect of over 30% in size
Procedure, shortened: as §1

[11] = Quantitative High-Throughput drug screen in 47 multiple myeloma cell lines against the NCATS MIPE library collection: OPM2_DSMZ cell viability assay (AID 1919872); also: nearly all actives have a fitted effect of over 30% in size
Procedure, shortened: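 Myeloma cells (500 per well) were exposed to MIPE 4.0 compounds by pin transfer and incubated 48 hours at 37C, 5% CO2. Viability was read as ATP by CellTiter-Glo luminescence, normalised to DMSO (100%) and media-only (0%) wells.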

[12] = Quantitative High-Throughput drug screen in 47 multiple myeloma cell lines against the NCATS MIPE library collection: KMS11_JCRBsus cell viability assay (AID 1919873); also: nearly all actives have a fitted effect of over 50% in size
Procedure, shortened: as §1

[13] = Quantitative High-Throughput drug screen in 47 multiple myeloma cell lines against the NCATS MIPE library collection: KMS28BM_JCRB cell viability assay (AID 1919874); also: nearly all actives have a fitted effect of over 35% in size
Procedure, shortened: as §1

[14] = qHTS drug screen for cell cycle checkpoint inhibitors in PARPi-resistant BRCA-mutant ovarian cancer cell lines. (AID 1963452; calls by dose curve); conditions: PEO1/OlaR viability, CellTiter-Glo luminescence, 96 h; for Z-AUC: stronger effect = lower value
Procedure, shortened: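 PEO1, PEO4 and PEO1/OlaR ovarian cancer cells, 600 per well, exposed 96 h at 37C to a dilution series. Viability read by CellTiter-Glo luminescence, normalized to DMSO and empty wells; activity summarized as Z-AUC.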

[15] = qHTS for identification of novel therapeutic agents for treatment of microphthalmiaassociated transcription factor (MiT) renal cell carcinoma (RCC) (AID 1963991; calls by dose curve); conditions: CellTiter-Glo, 48 h; for Potency: active = Z-AUC below -0.8 in all three lines; for z-score: stronger effect = lower value
Procedure, shortened: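 Curves over 11 concentrations were fitted to CellTiter-Glo luminescence, scaled between empty wells (0%) and DMSO (100%) viability. Cells were UOK109, UOK124 and UOK145 TFE3-fusion RCC lines at 500/well, exposed 48 hours at 37 C.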

[16] = Quantitative High-Throughput drug screen in 47 multiple myeloma cell lines against the NCATS MIPE library collection: U266_ATCC cell viability assay (AID 1919864); also: nearly all actives have a fitted effect of over 35% in size
Procedure, shortened: as §1

[17] = Quantitative High-Throughput drug screen in 47 multiple myeloma cell lines against the NCATS MIPE library collection: UTMC2_PLB cell viability assay (AID 1919868); conditions: CellTiter-Glo ATP luminescence, 48 h; viability (% of DMSO control): at 45.8 µM (top of the series) unless noted; also: nearly all actives have a fitted effect of over 55% in size
Procedure, shortened: as §1

[18] = Quantitative High-Throughput drug screen in 47 multiple myeloma cell lines against the NCATS MIPE library collection: PE2_PLB cell viability assay (AID 1919869); also: nearly all actives have a fitted effect of over 35% in size
Procedure, shortened: as §1

[19] = qHTS profiling for inhibitors of Plasmodium falciparum proliferation (AID 504749); also: nearly all actives have a fitted effect of over 60% in size; conditions: P. falciparum in erythrocytes, SYBR Green DNA, 72 h
Procedure, shortened: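 SYBR Green fluorescence (ex 485 nm, em 535 nm) reports parasite DNA after 72 h compound exposure of infected red cells at 0.3% parasitemia, 2.5% hematocrit; signal normalized to 0.29 uM artemisinin and vehicle wells.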

[20] = measured here: PEO1 parental Z-AUC
[21] = TFE3-RCC UOK109 viability, measured here: UOK109 Z-AUC
[22] = TFE3-RCC viability, measured here: UOK124 Z-AUC
[23] = TFE3-RCC viability, measured here: UOK145 Z-AUC
Potency is read from the fitted curve at half-maximal effect.

COC(=O)Nc1nc2ccc(C(=O)c3ccc(F)cc3)cc2[nH]1
active: Potency [1] 0.935 µM | Potency [2] 0.296 µM | Potency [3] 0.469 µM | Potency [4] 0.59 µM | Potency [5] 0.469 µM | Potency [6] 0.469 µM | Potency [7] 0.332 µM | Potency [8] 0.935 µM | Potency [9] 0.743 µM | Potency [10] 1.87 µM | Potency [11] 0.935 µM | Potency [12] 0.296 µM | Potency [13] 0.332 µM | Potency ([15]; TFE3-RCC UOK109 viability) 1.87 µM
-1.13: Z-AUC ([14]; measured here: PEO4 Z-AUC) | z-score [15, 21]
inactive: Z-AUC [14] -0.379
-0.98: z-score [15, 23]
-1.2: z-score [15, 22]
-1.33: Z-AUC [14, 20]

CCC1=C[C@@H]2CN(C1)Cc1c([nH]c3ccccc13)[C@@](C(=O)OC)(c1cc3c(cc1OC)N(C)[C@@H]1[C@@](O)(C(=O)OC)[C@H](OC(C)=O)[C@]4(CC)C=CCN5CC[C@]31[C@@H]54)C2
active: Potency [1] 0.0166 µM | Potency [2] 0.166 µM | Potency [3] 0.0066 µM | Potency [4] 0.0264 µM | Potency [5] 0.0235 µM | Potency [16] 14.8 µM | Potency [17] 0.001 µM | Potency [18] 0.0264 µM | Potency [10] 0.118 µM | Potency [11] 0.0166 µM | Potency [12] 0.0083 µM | Potency [13] 0.0047 µM | Potency ([19]; parasite line A) 3.16 µM | Potency ([19]; parasite line B) 5.01 µM

COCCn1c2c([n+](Cc3cnccn3)c1C)C(=O)c1ccccc1C2=O
-3.26: Z-AUC [14, 20]
-3.48: Z-AUC ([14]; measured here: PEO4 Z-AUC)
-3.55: z-score [15, 21]
active: Potency [1] 0.0053 µM | Potency [2] 0.296 µM | Potency [3] 0.0074 µM | Potency [5] 0.0372 µM | Potency [16] 0.0059 µM | Potency [6] 0.0209 µM | Potency [7] 0.0074 µM | Potency [8] 0.0148 µM | Potency [17] 0.0418 µM | Potency [18] 0.0187 µM | Potency [9] 0.0235 µM | Potency [10] 0.0235 µM | Potency [11] 0.059 µM | Potency [12] 0.0132 µM | Potency [13] 0.0148 µM | Potency [14] 0.049 µM | Potency ([15]; TFE3-RCC UOK109 viability) 0.0833 µM
-3.23: z-score [15, 23]
-3.42: z-score [15, 22]

COc1cc(OC2CCN(C)CC2)ccc1Nc1ncc2c(n1)n(C1CCCC1)c(=O)n2C
active: Potency [1] 16.6 µM | Potency [2] 2.96 µM | Potency [3] 9.35 µM | Potency [4] 7.43 µM | Potency [16] 14.8 µM | Potency [7] 4.69 µM | Potency [8] 4.18 µM | Potency [17] 7.43 µM | Potency [18] 9.35 µM | Potency [9] 10.5 µM | Potency [12] 16.6 µM | Potency [13] 16.6 µM
0.287: Z-AUC [14, 20]
0.275: Z-AUC ([14]; measured here: PEO4 Z-AUC)
inactive: Z-AUC [14] 0.704

OCCCNc1cc(-c2ccnc(Nc3cccc(Cl)c3)n2)ccn1
inactive: Z-AUC [14] -1.99
-0.939: z-score [15, 22]
-2.17: Z-AUC ([14]; measured here: PEO4 Z-AUC)
active: Potency [1] 0.132 µM | Potency [2] 0.0469 µM | Potency [3] 0.105 µM | Potency [5] 0.148 µM | Potency [16] 0.148 µM | Potency [6] 0.0332 µM | Potency [7] 0.0418 µM | Potency [8] 0.0235 µM | Potency [17] 0.0418 µM | Potency [18] 0.0372 µM | Potency [9] 0.0166 µM | Potency [10] 0.187 µM | Potency [11] 0.235 µM | Potency [12] 0.0526 µM | Potency [13] 0.0935 µM | Potency ([15]; TFE3-RCC UOK109 viability) 0.209 µM
-2.3: Z-AUC [14, 20]
-1.57: z-score [15, 21]
-2.05: z-score [15, 23]

Cc1cc(N2CCOCC2)cc2[nH]c(-c3c(NC[C@@H](O)c4cccc(Cl)c4)cc[nH]c3=O)nc12
-0.435: Z-AUC [14, 20]
inactive: Z-AUC [14] -0.44
active: Potency [1] 0.469 µM | Potency [2] 0.105 µM | Potency [3] 1.66 µM | Potency [4] 0.469 µM | Potency [16] 2.64 µM | Potency [6] 0.0833 µM | Potency [7] 0.187 µM | Potency [8] 0.148 µM | Potency [17] 0.0662 µM | Potency [18] 0.148 µM | Potency [10] 0.469 µM | Potency [11] 3.72 µM | Potency [12] 0.0264 µM
-0.57: Z-AUC ([14]; measured here: PEO4 Z-AUC)

Nc1ccccc1NC(=O)c1ccc(CNC(=O)OCc2cccnc2)cc1
inactive: Z-AUC [14] -0.769
-1.54: Z-AUC ([14]; measured here: PEO4 Z-AUC)
active: Potency [1] 0.935 µM | Potency [2] 1.66 µM | Potency [3] 1.32 µM | Potency [4] 0.743 µM | Potency [5] 1.32 µM | Potency [6] 2.35 µM | Potency [7] 1.66 µM | Potency [8] 0.743 µM | Potency [17] 1.32 µM | Potency [18] 1.66 µM | Potency [9] 1.66 µM | Potency [10] 3.32 µM | Potency [11] 2.09 µM | Potency [12] 1.87 µM | Potency [13] 1.05 µM
-1.32: Z-AUC [14, 20]

Clc1ccc2ncc(-c3cccc(NC4CNC4)n3)n2c1
active: Potency [1] 8.33 µM | Potency [2] 14.8 µM | Potency [3] 23.5 µM | Potency [4] 14.8 µM | Potency [16] 18.7 µM | Potency [6] 8.33 µM | Potency [7] 14.8 µM | Potency [8] 16.6 µM | Potency [18] 16.6 µM | Potency [9] 18.7 µM | Potency [10] 20.9 µM | Potency [11] 23.5 µM | Potency [12] 20.9 µM
inactive: Z-AUC [14] -0.578
-0.613: Z-AUC ([14]; measured here: PEO4 Z-AUC)
0.128: Z-AUC [14, 20]

Clc1cccc(-c2nnnn2Cc2cccnc2)c1Cl
inactive: Potency [1] | Potency [3] | Potency [17] | Potency [10] | Potency [11] | Potency [13]
0.93: z-score [15, 21]
0.374: z-score [15, 23]
0.545: z-score [15, 22]
active: Potency [2] 3.72 µM | Potency [6] 16.6 µM | Potency [7] 18.7 µM

COc1cc2c(Oc3ccc4[nH]c(C)cc4c3F)ncnc2cc1OCCCN1CCCC1
0.0837: Z-AUC ([14]; measured here: PEO4 Z-AUC)
active: Potency [2] 6.62 µM | Potency [3] 23.5 µM | Potency [4] 5.9 µM | Potency [5] 20.9 µM | Potency [16] 26.4 µM | Potency [6] 2.35 µM | Potency [7] 3.32 µM | Potency [8] 4.69 µM | Potency [17] 26.4 µM | Potency [18] 13.2 µM | Potency [9] 2.35 µM | Potency [12] 2.96 µM | Potency [13] 16.6 µM
inactive: Z-AUC [14] -0.035
0.995: Z-AUC [14, 20]
